Reference: PubChem BioAssay AID1159580 (chemical genetic matrix, 2015)
In all, about 5,500 compounds went through this assay and about 2,000 (36%) were called active. Inconclusive results (about 18%) are left out. Cut-off read from the data, not from the text of the source: active = normalized growth mostly below about 0.91 (no sharp cut-off); inconclusive = no clear call, values can overlap the other calls; inactive = mostly above about 0.92. The list shows a part of the results.

Assay: chemical genetic growth profiling, strain panel (AID 1159580);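 note: tested at 20 µM; growth read once vehicle control cultures reached saturation at 30 °C; 1 = growth at the plate median or of vehicle wells; lower values mean less growth of the strain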
Conditions: growth OD

Measured: normalized growth

COc1ccc(C(Cl)=C(c2ccc(OC)cc2)c2ccc(OC)cc2)cc1
inactive: S. cerevisiae deletion strains, locus YKL009W, strain mrt4, active compounds read low 1.02 | S. cerevisiae deletion strains, locus YKL068W, active compounds read low 1.02 | S. cerevisiae deletion strains, locus YKL085W, strain MDH1 (second series), active compounds read low 0.98 | S. cerevisiae deletion strains, locus YKL085W, strain MDH1, active compounds read low 0.98 | S. cerevisiae deletion strains, locus YKL160W, strain elf1, active compounds read low 0.993 | S. cerevisiae deletion strains, locus YKL190W, strain CNB1, active compounds read low 1.01 | S. cerevisiae deletion strains, locus YKR001C, strain vps1, active compounds read low 1.01 | S. cerevisiae deletion strains, locus YKR026C, strain gcn3, active compounds read low 1.01 | S. cerevisiae deletion strains, locus YKR091W, strain srl3, active compounds read low 1.04 | S. cerevisiae deletion strains, locus YLL001W, strain dnm1, active compounds read low 1.01 | S. cerevisiae deletion strains, locus YLL026W, active compounds read low 1 | S. cerevisiae deletion strains, locus YLL041C, strain sdh2, active compounds read low 1.02 | S. cerevisiae deletion strains, locus YLR027C, strain aat2, active compounds read low 1.04 | S. cerevisiae deletion strains, locus YLR039C, strain RIC1, active compounds read low 1.01 | S. cerevisiae deletion strains, locus YLR058C, strain SHM2, active compounds read low 1.02 | S. cerevisiae deletion strains, locus YLR102C, strain apc9, active compounds read low 1.02 | S. cerevisiae deletion strains, locus YLR113W, strain HOG1, active compounds read low 0.97 | S. cerevisiae deletion strains, locus YLR221C, strain rsa3, active compounds read low 0.995 | S. cerevisiae deletion strains, locus YLR258W, strain gsy2, active compounds read low 1.02 | S. cerevisiae deletion strains, locus YLR262C, strain YPT6 (second series), active compounds read low 1.07 | S. cerevisiae deletion strains, locus YLR262C, strain YPT6, active compounds read low 1.02 | S. cerevisiae deletion strains, locus YLR268W, strain sec22, active compounds read low 1.01 | S. cerevisiae deletion strains, locus YLR320W, strain mms22, active compounds read low 1.01 | S. cerevisiae deletion strains, locus YLR330W, strain CHS5, active compounds read low 1.01 | S. cerevisiae deletion strains, locus YLR342W, strain FKS1 (second series), active compounds read low 0.988 | S. cerevisiae deletion strains, locus YLR342W, strain FKS1, active compounds read low 1.01 | S. cerevisiae deletion strains, locus YLR357W, strain rsc2, active compounds read low 1.04 | S. cerevisiae deletion strains, locus YLR370C, strain arc18, active compounds read low 0.972 | S. cerevisiae deletion strains, locus YLR371W, strain rom2, active compounds read low 1.03 | S. cerevisiae deletion strains, locus YLR384C, strain iki3, active compounds read low 1.01 | S. cerevisiae deletion strains, locus YLR418C, strain cdc73, active compounds read low 1.06 | S. cerevisiae deletion strains, locus YML016C, strain PPZ1, active compounds read low 1.02 | S. cerevisiae deletion strains, locus YML032C, strain rad52, active compounds read low 1 | S. cerevisiae deletion strains, locus YML120C, strain ndi1, active compounds read low 0.982 | S. cerevisiae deletion strains, locus YML124C, strain tub3, active compounds read low 1.03 | S. cerevisiae deletion strains, locus YMR058W, strain fet3, active compounds read low 1.05 | S. cerevisiae deletion strains, locus YMR078C, strain ctf18, active compounds read low 1.03 | S. cerevisiae deletion strains, locus YMR125W, strain sto1, active compounds read low 1.01 | S. cerevisiae deletion strains, locus YMR129W, active compounds read low 0.998 | S. cerevisiae deletion strains, locus YMR205C, strain PFK2, active compounds read low 1.03 | S. cerevisiae deletion strains, locus YMR223W, strain ubp8, active compounds read low 1.02 | S. cerevisiae deletion strains, locus YMR231W, strain pep5, active compounds read low 1.02 | S. cerevisiae deletion strains, locus YMR263W, strain SAP30, active compounds read low 1.04 | S. cerevisiae deletion strains, locus YMR307W, strain GAS1, active compounds read low 1 | S. cerevisiae deletion strains, locus YNL067W, strain RPL9B, active compounds read low 1.03 | S. cerevisiae deletion strains, locus YNL071W, strain lat1, active compounds read low 1.03 | S. cerevisiae deletion strains, locus YNL128W, strain TEP1, active compounds read low 1.03 | S. cerevisiae deletion strains, locus YNL183C, strain NPR1, active compounds read low 0.905 | S. cerevisiae deletion strains, locus YNL209W, strain ssb2, active compounds read low 1 | S. cerevisiae deletion strains, locus YNL233W, strain BNI4, active compounds read low 1.02 | S. cerevisiae deletion strains, locus YNL248C, strain rpa49, active compounds read low 0.962 | S. cerevisiae deletion strains, locus YNL250W, strain rad50, active compounds read low 1.05 | S. cerevisiae deletion strains, locus YNL271C, strain bni1, active compounds read low 1.01 | S. cerevisiae deletion strains, locus YNL298W, strain CLA4, active compounds read low 1.01 | S. cerevisiae deletion strains, locus YNL307C, strain MCK1, active compounds read low 1.02 | S. cerevisiae deletion strains, locus YNL322C, strain KRE1 (second series), active compounds read low 1.03 | S. cerevisiae deletion strains, locus YNR049C, strain mso1, active compounds read low 0.977 | S. cerevisiae deletion strains, locus YNR052C, strain pop2, active compounds read low 1.02 | S. cerevisiae deletion strains, locus YOL006C, strain TOP1, active compounds read low 1.12 | S. cerevisiae deletion strains, locus YOL012C, strain htz1 1.9 | S. cerevisiae deletion strains, locus YOL147C, strain pex11, active compounds read low 1.02 | S. cerevisiae deletion strains, locus YOR001W, strain rrp6, active compounds read low 1.04 | S. cerevisiae deletion strains, locus YOR061W, strain CKA2, active compounds read low 1.01 | S. cerevisiae deletion strains, locus YOR069W, strain VPS5, active compounds read low 1.02 | S. cerevisiae deletion strains, locus YOR070C, strain gyp1, active compounds read low 1.02 | S. cerevisiae deletion strains, locus YOR080W, strain dia2, active compounds read low 0.995 | S. cerevisiae deletion strains, locus YOR083W, strain WHI5, active compounds read low 1.02 | S. cerevisiae deletion strains, locus YOR106W, strain vam3, active compounds read low 1.07 | S. cerevisiae deletion strains, locus YOR136W, strain idh2, active compounds read low 1.01 | S. cerevisiae deletion strains, locus YOR144C, strain elg1, active compounds read low 1.01 | S. cerevisiae deletion strains, locus YOR184W, strain ser1, active compounds read low 1 | S. cerevisiae deletion strains, locus YOR231W, strain MKK1, active compounds read low 0.981 | S. cerevisiae deletion strains, locus YOR265W, strain rbl2, active compounds read low 0.996 | S. cerevisiae deletion strains, locus YOR270C, strain vph1, active compounds read low 1.09 | S. cerevisiae deletion strains, locus YOR290C, strain snf2, active compounds read low 1 | S. cerevisiae deletion strains, locus YOR316C, strain cot1, active compounds read low 1.02 | S. cerevisiae deletion strains, locus YPL051W, strain arl3, active compounds read low 0.99 | S. cerevisiae deletion strains, locus YPL055C, strain LGE1, active compounds read low 1.01 | S. cerevisiae deletion strains, locus YPL078C, strain atp4, active compounds read low 1.04 | S. cerevisiae deletion strains, locus YPL106C, strain sse1, active compounds read low 1.01 | S. cerevisiae deletion strains, locus YPL240C, strain hsp82, active compounds read low 0.989 | S. cerevisiae deletion strains, locus YPL241C, strain CIN2, active compounds read low 1.01 | S. cerevisiae deletion strains, locus YPL256C, strain CLN2, active compounds read low 0.964 | S. cerevisiae deletion strains, locus YPR119W, strain clb2, active compounds read low 1.02 | S. cerevisiae deletion strains, locus YPR141C, strain kar3, active compounds read low 1.02 | S. cerevisiae deletion strains, locus YPR163C, strain tif3, active compounds read low 1.03 | S. cerevisiae deletion strains, locus YPR167C, strain met16, active compounds read low 1.02 | S. cerevisiae deletion strains, strain wtn01, active compounds read low 1.02 | S. cerevisiae strains, strain wild type, active compounds read low 1.02
